In the library only some 19% were active in any assay of this set; here they are far more common.
IL1B secr inh – blocks inflammasome-driven IL-1 beta release | THP-1 LPS/ATP IL-1B secretion, AlphaLISA, 16 h; hits give low values | activity change, % at 57.5 µM | 360,000 compounds, 4.7% hits; in the data active = activity change below about -50%; inconclusive = mostly about -30% to -49%
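Secreted IL-1B measured by AlphaLISA bead assay after 16 h compound exposure of THP-1 cells; compounds (final up to 57.5 uM) added 1 h before LPS (250 ng/mL) and ATP (1.25 mM) stimulation; lower signal means less secretion.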
HT1080 IDH1KD tx – HT-1080 IDH1 knockdown cell toxicity (counter line); HT-1080 IDH1 knockdown viability, ATP luminescence, 48 h; Potency, µM (highest dose often 46.1 µM), hits mostly cytotoxic; 360,000 compounds, 2% hits; AID 686971
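Assay cells: HT-1080 with IDH1 knockdown, 750 per well, RPMI/5% FBS. Exposure: 48 h at 37 °C following 2 h pre-incubation. Read: CellTiter-Glo luminescence; fitted concentration-response, curve class assigned.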
TDP1 cell CPT – growth inhibition of DT40 Tdp1-/-;hTDP1 cells with camptothecin (screen for TDP1 inhibitors); chicken DT40 Tdp1-/-;hTDP1 cells + 20 nM CPT, ATP luminescence, 48 h; Potency, µM (series often up to 46.2 µM), most hits filed as inhibitors; 420,000 compounds, 12% hits; AID 686979; also: nearly all actives have a fitted effect of over 55% in size
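Cell growth measured by CellTiter-Glo luminescence after a minimum 48 h, 37 C compound exposure with 20 nM CPT in Tdp1-knockout DT40 cells stably expressing hTDP1, seeded 400/well; qHTS titration format.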
HT1080NT lethal – kills 2HG-producing HT-1080-NT fibrosarcoma cells. HT-1080-NT fibrosarcoma viability, CellTiter-Glo ATP luminescence, 48 h. Potency, µM (titrated, usually from 46.1 µM), actives largely listed as cytotoxic. 360,000 compounds, 1.6% hits;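 also: NT is the 2HG producing partner of a matched IDH1 knockdown line; nearly all actives have a fitted effect of over 55% in size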
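HT-1080-NT fibrosarcoma cells (2HG-overproducing), 750 cells/well in RPMI with 5% FBS, dosed after 2 h and incubated 48 h at 37C. CellTiter-Glo luminescence normalized to DMSO and no-cell wells; concentration-response curves fitted and classed.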
TDP1 cell noCPT – qHTS for Inhibitors of human tyrosyl-DNA phosphodiesterase 1 (TDP1): qHTS in cells in absence of CPT | Potency, µM (titrated, usually from 46.2 µM), hits mostly inhibitors | 420,000 compounds, 15% hits | DT40 Tdp1-/- hTDP1 cells, no CPT, ATP luminescence, 48 h; also: nearly all actives have a fitted effect of over 55% in size
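Chicken DT40 Tdp1-/- cells complemented with human TDP1, screened without camptothecin (DMSO vehicle only), 400 cells/well. Compounds pin-transferred, cells incubated at 37 °C for at least 48 hr. Growth read as ATP-dependent luminescence (CellTiter-Glo, 30 min at RT).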
Large screens that a line does not name were inactive. Unless noted, calls follow the shape of the dose curve; as a rule, active = well fitted curve in the direction sought with a large enough effect; inconclusive = small, poorly fitted or top-dose-only effect, or another doubt; inactive = no such curve, though single readings can be large; an effect the other way counts as inactive or inconclusive.

COC(=O)CCC(=O)OC1(C)C(=O)C2=CN(CCCOC(C)C)C(c3ccc(OC)cc3)=CC2=C(Br)C1=O (configuration not stated)	TDP1 cell CPT 18.4µM, TDP1 cell noCPT 16.4µM
COc1ccc(CC(=O)Nc2ccc(S(=O)(=O)N(C)C3CCN(C)CC3)cc2)cc1	TDP1 cell CPT inconclusive
CCOC(=O)c1cc(-c2ccccc2)n(CCC(=O)Nc2nc3c(C)cccc3s2)c1C	TDP1 cell CPT 13µM, TDP1 cell noCPT 13µM (no result: IL1B secr inh, HT1080 IDH1KD tx, HT1080NT lethal)
C=CCn1cccc(C(=O)Nc2ccc(C)cc2)c1=O	none
Cc1ccc(-n2nc(C)c3c(C)c(CCC(=O)NCc4ccco4)c(C)nc32)cc1	TDP1 cell CPT 23.1µM, TDP1 cell noCPT inconclusive
CN(c1ccc(C(=O)N2CCCCC2)cc1)S(C)(=O)=O	TDP1 cell noCPT inconclusive
COC(=O)C1CCN(C(=O)c2sc3nc(-c4ccc(F)cc4)cn3c2C)CC1	TDP1 cell CPT inconclusive, TDP1 cell noCPT inconclusive
O=C(Nc1ccc(Br)cn1)c1cnn2c1NC(=C1CC1)C=C2C(F)F	none (no result: IL1B secr inh, HT1080 IDH1KD tx, HT1080NT lethal)
CC(Sc1nnc(NC2CCCCC2)s1)C(=O)Nc1ccc2c(c1)C(=O)c1ccccc1C2=O (configuration not stated)	TDP1 cell CPT inconclusive, TDP1 cell noCPT 21µM
COc1ccccc1C(=O)NCC(=O)NCCCN1CCOCC1	none
CC1CN(C(=O)CSc2nnc(C3CCCCC3)n2N)CC(C)O1 (configuration not stated)	none
CCOC(=O)c1ccccc1NC(=O)CN(c1ccccc1OC)S(=O)(=O)c1ccc(C)cc1	TDP1 cell CPT inconclusive, TDP1 cell noCPT 11.6µM (no result: IL1B secr inh, HT1080 IDH1KD tx, HT1080NT lethal)
Cc1ccc(Cn2cnc3nc4c(cc3c2=O)CC(C)CC4)cc1 (configuration not stated)	TDP1 cell CPT 21µM, TDP1 cell noCPT 15µM (no result: IL1B secr inh, HT1080 IDH1KD tx, HT1080NT lethal)
CCOc1cc2c3c(c1)C(C)=CC(C)(C)N3C(=O)C2=O	HT1080 IDH1KD tx inconclusive, TDP1 cell CPT 3.26µM, HT1080NT lethal 4.61µM, TDP1 cell noCPT 2.59µM
COC(=O)c1cc(CSc2nnc(-c3ccccc3)c(-c3ccccc3)n2)oc1C	TDP1 cell CPT 23µM, TDP1 cell noCPT 21µM
Cc1cc(=O)[nH]c(SCC(=O)N2CCN(S(=O)(=O)c3ccccc3)C2)n1	none
CC(CN1CCCCC1)OC(=O)C(C)(c1ccccc1)c1ccccc1 (configuration not stated)	TDP1 cell CPT inconclusive, TDP1 cell noCPT 21µM
Cn1c(=O)[nH]c(=O)c2c1nc1n2CCN1c1ccccc1	none (no result: IL1B secr inh, HT1080 IDH1KD tx, HT1080NT lethal)
O=c1c2ccccc2nc(N2CCN(c3cccc(Cl)c3)CC2)n1-c1ccccc1	TDP1 cell CPT 3.7µM, TDP1 cell noCPT 2.9µM (no result: IL1B secr inh, HT1080 IDH1KD tx, HT1080NT lethal)
CCOc1ccccc1NC(=O)C(OC(=O)C1CC1)c1ccccc1 (configuration not stated)	none
COc1ccc(CN2CCCC(n3cc(C(=O)N4CCCCC4)nn3)C2)c(OC)c1OC (configuration not stated)	none (no result: IL1B secr inh, HT1080 IDH1KD tx, HT1080NT lethal)
COCCNc1nc(Nc2ccc(C#N)cc2)c2sccc2n1	TDP1 cell CPT 21µM, HT1080NT lethal inconclusive, TDP1 cell noCPT 16µM
Cc1cccc(C)c1-n1nnnc1C(c1ccccc1)N1CCN(C/C=C/c2ccccc2)CC1 (configuration not stated)	HT1080 IDH1KD tx inconclusive, TDP1 cell CPT 21µM, HT1080NT lethal inconclusive, TDP1 cell noCPT 16µM
Cc1noc(C)c1CSc1nc2ccccc2c(=O)n1-c1ccc(Cl)cc1	HT1080 IDH1KD tx 7.08µM, TDP1 cell CPT 18.4µM, HT1080NT lethal 10µM, TDP1 cell noCPT 14.6µM
NC(=O)N=Nc1c2[nH]c3ccccc3nc-2c2ccccc12	IL1B secr inh -89, TDP1 cell CPT 16µM, TDP1 cell noCPT 8.2µM
C/C(=N\Nc1nc(C(C)(C)C)cs1)c1ccc(O)cc1	TDP1 cell noCPT 18µM
CC(C)NC(=O)CN(C(=O)CCC(=O)Nc1nccs1)c1ccc(C(C)C)cc1	IL1B secr inh inconclusive, TDP1 cell CPT inconclusive
CC(=O)N1CCC(CCCC2CCN(C(C)=O)CC2)CC1	HT1080NT lethal inconclusive
CC(C)Oc1ccc(CNC(=O)c2ccc3c(c2)N(Cc2ccc(F)cc2)CCS3)cc1	TDP1 cell CPT 10µM, TDP1 cell noCPT 7.3µM (no result: IL1B secr inh, HT1080 IDH1KD tx, HT1080NT lethal)
COc1ccc(-c2cc(C(=O)NCC3CCCO3)c3cc(C)ccc3n2)cc1 (configuration not stated)	TDP1 cell noCPT 16µM
Clc1ccc(OCc2nn3c(-c4ccco4)nnc3s2)cc1	TDP1 cell CPT inconclusive, TDP1 cell noCPT 18.4µM
